Experimental data: PubChem BioAssay AID2322 (Broad Institute, 2010)
Out of some 27,000 compounds screened, about 120 (0.44%) were called active. The entries come from a sample that favours actives as a whole. Values without a mark were called inactive. No stated cut-off is given here; in the data, active means inhibition above about 20%; inconclusive means no clear call, values can overlap the other calls; inactive means below that.

What follows are molecules tested against Serine/threonine-protein kinase 33 (Homo sapiens) (UniProt Q9BYT3) (assay: STK33 kinase inhibitors, primary screen, biochemical, luminescence, ADP-Glo, MBP substrate (AID 2322)). Settings: at 12.5 µM, stronger effect = higher value.
Chain of Serine/threonine-protein kinase 33 (Homo sapiens) (Q9BYT3 whole entry, looked up): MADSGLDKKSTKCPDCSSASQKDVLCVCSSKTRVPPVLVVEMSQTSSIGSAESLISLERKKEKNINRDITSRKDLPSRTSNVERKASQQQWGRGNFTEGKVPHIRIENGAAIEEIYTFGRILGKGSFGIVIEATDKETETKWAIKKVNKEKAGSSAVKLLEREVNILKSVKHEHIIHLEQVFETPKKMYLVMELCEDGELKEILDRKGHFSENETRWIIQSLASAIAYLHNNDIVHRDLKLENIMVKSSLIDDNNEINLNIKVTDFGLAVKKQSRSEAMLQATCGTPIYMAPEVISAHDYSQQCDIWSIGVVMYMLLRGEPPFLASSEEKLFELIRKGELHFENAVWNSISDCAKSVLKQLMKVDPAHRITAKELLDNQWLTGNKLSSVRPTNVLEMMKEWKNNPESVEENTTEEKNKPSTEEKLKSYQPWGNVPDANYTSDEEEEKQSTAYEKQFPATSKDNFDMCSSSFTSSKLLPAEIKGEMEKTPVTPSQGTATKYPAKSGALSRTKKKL

| SMILES | inhibition |
| --- | --- |
| C[C@@H]1CN([C@H](C)CO)C(=O)CCCn2nncc2CO[C@@H]1CN(C)S(=O)(=O)c1cccc(C#N)c1 | -5.23% |
| CC(C)(C)c1ccc(OCC(=O)NCc2ccccn2)c(Br)c1 | -6.11% |
| CS(=O)(=O)N(CC(=O)Nc1ccc(F)cc1F)c1cc(Cl)c(Cl)cc1Cl | -1.13% |
| CCN(CC)C(=O)c1ccc(O)c(OC)c1 | 1.6% |
| NCCCC[C@@H]1NC(=O)[C@@H]2C[C@H](C(=O)NCc3ccc(F)cc3)[C@H](c3ccc(O)cc3)N2C1=O | -1.29% |
| COc1ccc(C)cc1S(=O)(=O)N1CCCC(C(=O)Nc2ccccc2C(F)(F)F)C1 (stereo unspecified) | 1.43% |
| COc1ccc(OC)c(NC(=O)Cn2cc(C(=O)C3CC3)c3ccccc32)c1 | -2.72% |
| CCOC(=O)c1c(NC(=O)CSc2ncn[nH]2)sc2c1CCC2 | 3.47% |
| C[C@@H]1CN([C@@H](C)CO)C(=O)Cc2cc(NC(=O)Nc3ccc4c(c3)OCO4)ccc2O[C@@H]1CN(C)CC1CCCCC1 | 1.59% |
| Cc1ccc(NC(=O)CSc2nc3ccccc3s2)cc1[N+](=O)[O-] | 1.36% |
| CC(C)c1ccc(OCC(O)Cn2cnc3ccccc32)cc1 (stereo unspecified) | 0.565% |
| CC(C)[C@H](CO)Nc1nc(Nc2cc(N)cc(Cl)c2)c2ncn(C(C)C)c2n1 | 89.6% (active) |
| COc1cc2c(cc1NC(=O)C1CCC(=O)N1S(=O)(=O)c1ccc(C)cc1)oc1ccccc12 (stereo unspecified) | -1.01% |
| CN(CC(=O)Nc1ccc(F)cc1)S(=O)(=O)c1ccccc1 | -1.62% |
| COC(=O)c1ccc(NC(=O)CSc2nc(-c3ccccc3)c(-c3ccccc3)[nH]2)cc1 | 0.633% |
| O=C(COc1ccc2c(=O)c(-c3ccccc3)coc2c1)Nc1ccc(F)cc1 | 1.18% |
| Cc1cc(OCc2nc3ccccc3s2)ccc1NC(=O)c1cccc(F)c1 | 0.681% |
| C[C@@H]1CCCCO[C@H](CN(C)C(=O)NC2CCCCC2)[C@@H](C)CN([C@H](C)CO)C(=O)c2cc(NS(=O)(=O)c3ccc(F)cc3)ccc2O1 | -0.501% |
| S=c1cc(-c2ccccc2)oc(-c2ccccc2)c1 | 9.05% |
| CCOC(=O)c1c(NC(=O)C2(C)Cc3ccccc3C(=O)O2)sc2c1CCCC2 (stereo unspecified) | 0.582% |
| CCOC(=O)c1sc(NC(=O)c2cc(C)on2)c(C(=O)OCC)c1C | -1.02% |
